The record followed here is ChEMBL document CHEMBL3433997, “St. Jude Leishmania screening dataset” (2016).

The term inhibition denotes the change of the read-out against control, counted positive when it falls.

One test concerns the target Hexose transporter 1 (Plasmodium falciparum) (UniProt O97467). Kind of test: ST_JUDE_LEISH: Cytotoxicity at 2uM final concentration against transgenic Leishmania Mexicana promastigotes LmPfHT that are glucose transport deficient and complemented with the Plasmodium falciparum hexose transporter. Activity is measured by DNA content using SYBR green in vitro. The class given is functional.
`COc1cc(CCCON2C(=N)N=C(N)NC2(C)C)cc(OC)c1OC`: the inhibition is -0.26%.
Same read-out and setting: next, `CCCCCCCCNCC(O)c1cc(-c2ccc(Cl)cc2)nc2cc(C)ccc12` (stereo not given): -0.38%.
Still for that read-out and setting: next, `O=C(Nc1nc2ccc(Cl)cc2s1)c1csnn1`: -1.39%.
With `COc1ccc(CN2CCC(NCc3cccc(C(F)(F)F)c3)CC2)cc1`, the inhibition was found to be 4.48%.
Still for that read-out and setting: then `CCC(CC)(Cc1ccccc1)NC(=O)[C@H](CC1CCCCC1)Nc1ccc(C#N)c2ccccc12`, with -0.75%.
Still for that read-out and setting: then `c1ccc2[nH]c(-c3ccc(-c4ccc(CN5CCCCC5)cc4)cc3)nc2c1`, with 12.9%; and `CN(CCNCc1ccc(-c2cccc(-c3nc4ccccc4[nH]3)c2)cc1)S(C)(=O)=O`, with 0.26%.
Same read-out and setting: then `COc1cc(Nc2ccnc3cc(-c4nccs4)ccc23)ccc1OCCCc1nc2ccccc2[nH]1`, with 4.2%.
With `O=C(/C=C/c1ccc(Cl)c(Cl)c1)NC1CCC(CN2CCC(c3c[nH]c4ccncc34)CC2)CC1` (stereo not given), the inhibition came to 0.56%.
On the same count and under the same terms, next, `CC(C)CCNC(=N)Nc1ccc(OCCCOc2ccc(NC(=N)NCCC(C)C)cc2)cc1`: -1.4%.
Same read-out and setting: then `c1cncc(-c2cc(N3CCCCC3)nc(-c3ccncc3)n2)c1`, with 6.14%; and `CN1CCC(N2CCN(Cc3ccc(-c4cccc(-c5nc6ccccc6[nH]5)c4)cc3)CC2)CC1`, with 1.87%; and `CCc1cccc(-n2c(=O)c3cccnc3n2CC(=O)NC2CCCC2)c1`, with 12%.
On the same count and under the same terms, next, `COc1cccc(Nc2nc(C)cc(NC3CCN(Cc4ccccc4)CC3)n2)c1`: 3.9%; `CN(C)CCNCc1cccc(-c2ccc3c(Nc4ccc(Oc5ccccn5)cc4)ccnc3c2)c1`: 1.4%; `Cc1cc(SC(C)(C)C)cc2c(Cl)c(C(N)=O)cnc12`: 93.7%.
In the case of `O=C(N[C@@H](Cc1ccccc1)C(=O)NC1CCCCCC1)c1ccc(O)c(-c2ccc(Cl)c(Cl)c2)c1`, the inhibition was found to be 3.77%.
For the compound `CCN(CC)CCCC(C)N/C(=N\c1ccccc1Br)Nc1ccc(C#N)cc1O` (stereo not given), the inhibition amounted to 0.06%.
Turning to `CCCNCc1ccc(-c2ccc(CN(CCOC)C(=O)[C@H]3CCCO3)cc2)nc1`, the inhibition worked out at 4.55%.
Same read-out and setting: then `Nc1nc(N)c2cc(Cc3ccc([N+](=O)[O-])cc3)cnc2n1`, with 0.37%.
On the same count and under the same terms, next, `CN(C)CCC1CCN(CCS(=O)(=O)c2cccc(Nc3ncc(-c4cccc(F)c4)cn3)c2)CC1`: 0.49%.
Consider `OC1(c2ccccc2)CCN(Cc2cccc(-c3c[nH]c4nc(NC5CCCC5)ncc34)c2)C1` (stereo not given), for which the inhibition came to 3.3%.
Same read-out and setting: then `Cc1ccc(CCOCCCCCNCC(O)c2cc(Cl)c(N)c(Cl)c2)cc1` (stereo not given), with -1.13%; and `Cc1cc(-c2ccc(CNC3Cc4ccccc4C3)cc2)ccc1S(=O)(=O)NCCN1CCCC1`, with 30.9%; and `c1ccc(Oc2ccc(Nc3ccnc4cc(-c5ccc(CN6CCOCC6)o5)ccc34)cc2)nc1`, with -1.03%.
As for `CN1CCN(Cc2cccc(-c3ccc4c(Nc5ccc(Oc6cccnc6)cc5)ccnc4c3)c2)CC1`, the inhibition was determined as 5.64%.
Same read-out and setting: next, `O=C1CSc2ccc(CNC3CCN(CCc4c(Cl)cnc5ccc(Cl)cc45)CC3)nc2N1`: -0.05%.
Same read-out and setting: next, `Cc1ccc(C(=O)Nc2cc(S(=O)(=O)N3CCCC3)ccc2OCC(F)(F)F)cc1`: 4.19%.
Same read-out and setting: then `O=C(Cc1ccccc1)NC1(c2ccccc2)CCN(CCc2c[nH]c3ccc(F)cc23)CC1`, with 0.25%; and `O=C(C=Cc1cccs1)N(CCCn1ccnc1)c1nc2ccc(F)cc2s1`, with 4.09%; and `COC(=O)c1cc2cccc(NC[C@@H](C)NC[C@H](O)c3cccc(Cl)c3)c2[nH]1`, with 1.58%.
With `O=C(/C=C/c1ccc(Cl)c(Cl)c1)NCC(CCCN1CCC(c2c[nH]c3ccccc23)CC1)c1ccccc1` (stereo not given), the inhibition was -1.36%.
The same measure, in the same setting: next, `COc1nc2c(CCN3CC[C@H](NCc4ccc5c(c4)NC(=O)CO5)[C@H](O)C3)c(Cl)cnc2cc1F`: 7.74%; `Cc1noc(NC(=O)c2sc3ccccc3c2O)c1C`: 0.61%.
Take `O=S(=O)(c1ccc(Oc2ccccc2)cc1)N(CCC(O)(C(F)(F)F)C(F)(F)F)Cc1cccc(O)c1`: the inhibition is -3.19%.
Same read-out and setting: then `CCNC(=O)Nc1ccc(-c2cccc(-c3nc4cccc(C)c4[nH]3)c2)cc1`, with 5.35%.
Still for that read-out and setting: then `Oc1ccc2c(CNCCc3ccccc3)c(O)ccc2c1CNCCc1ccccc1`, with 6.13%.
Still for that read-out and setting: next, `COc1cccc(Nc2nc(C)cc(NCc3ccc(-c4c(C)noc4C)cc3)n2)c1`: 13.4%.
For the compound `c1ccc(CSC2=NNC(c3ccccn3)S2)cc1` (stereo not given), the inhibition was determined as 3.23%.
The same measure, in the same setting: then `COc1ccc2ncc(F)c(CCN3CC(O)C(CNCc4ccccc4)C3)c2n1` (stereo not given), with 5.1%.

Another test deals with Glucose transporter (Leishmania mexicana) (UniProt O61059). Nature of the test: ST_JUDE_LEISH: Cytotoxicity at 2uM final concentration against transgenic Leishmania Mexicana promastigotes LmGT2 that are glucose transport deficient and complemented with the L. Mexicana glucose transporter 2. Activity is measured by DNA content using SYBR green in vitro. It is filed as functional.
On to `COc1cc(CCCON2C(=N)N=C(N)NC2(C)C)cc(OC)c1OC`, for which the inhibition came out at 1.06%.
The same measure, in the same setting: then `CCCCCCCCNCC(O)c1cc(-c2ccc(Cl)cc2)nc2cc(C)ccc12` (stereo not given), with -1.09%.
For the compound `O=C(Nc1nc2ccc(Cl)cc2s1)c1csnn1`, the inhibition was -5.77%.
On to `COc1ccc(CN2CCC(NCc3cccc(C(F)(F)F)c3)CC2)cc1`, for which the inhibition came out at 9.6%.
On to `CCC(CC)(Cc1ccccc1)NC(=O)[C@H](CC1CCCCC1)Nc1ccc(C#N)c2ccccc12`, for which the inhibition is -0.23%.
Still for that read-out and setting: then `c1ccc2[nH]c(-c3ccc(-c4ccc(CN5CCCCC5)cc4)cc3)nc2c1`, with 10.6%; and `CN(CCNCc1ccc(-c2cccc(-c3nc4ccccc4[nH]3)c2)cc1)S(C)(=O)=O`, with 1.73%.
On the same count and under the same terms, next, `COc1cc(Nc2ccnc3cc(-c4nccs4)ccc23)ccc1OCCCc1nc2ccccc2[nH]1`: 4.89%.
Still for that read-out and setting: next, `O=C(/C=C/c1ccc(Cl)c(Cl)c1)NC1CCC(CN2CCC(c3c[nH]c4ccncc34)CC2)CC1` (stereo not given): 0.65%; `CC(C)CCNC(=N)Nc1ccc(OCCCOc2ccc(NC(=N)NCCC(C)C)cc2)cc1`: -0.91%; `c1cncc(-c2cc(N3CCCCC3)nc(-c3ccncc3)n2)c1`: 4.53%.
For `CN1CCC(N2CCN(Cc3ccc(-c4cccc(-c5nc6ccccc6[nH]5)c4)cc3)CC2)CC1`, the inhibition was found to be 1.93%.
The same measure, in the same setting: then `CCc1cccc(-n2c(=O)c3cccnc3n2CC(=O)NC2CCCC2)c1`, with 4.05%; and `COc1cccc(Nc2nc(C)cc(NC3CCN(Cc4ccccc4)CC3)n2)c1`, with 0.8%; and `CN(C)CCNCc1cccc(-c2ccc3c(Nc4ccc(Oc5ccccn5)cc4)ccnc3c2)c1`, with 0.21%.
The same measure, in the same setting: then `Cc1cc(SC(C)(C)C)cc2c(Cl)c(C(N)=O)cnc12`, with 85.8%.
Still for that read-out and setting: next, `O=C(N[C@@H](Cc1ccccc1)C(=O)NC1CCCCCC1)c1ccc(O)c(-c2ccc(Cl)c(Cl)c2)c1`: 3.08%; `CCN(CC)CCCC(C)N/C(=N\c1ccccc1Br)Nc1ccc(C#N)cc1O` (stereo not given): -1.67%.
Take `CCCNCc1ccc(-c2ccc(CN(CCOC)C(=O)[C@H]3CCCO3)cc2)nc1`: the inhibition is 4.1%.
Still for that read-out and setting: then `Nc1nc(N)c2cc(Cc3ccc([N+](=O)[O-])cc3)cnc2n1`, with -0.27%; and `CN(C)CCC1CCN(CCS(=O)(=O)c2cccc(Nc3ncc(-c4cccc(F)c4)cn3)c2)CC1`, with 9.03%; and `OC1(c2ccccc2)CCN(Cc2cccc(-c3c[nH]c4nc(NC5CCCC5)ncc34)c2)C1` (stereo not given), with 4.81%.
Same read-out and setting: next, `Cc1ccc(CCOCCCCCNCC(O)c2cc(Cl)c(N)c(Cl)c2)cc1` (stereo not given): 0.95%.
Same read-out and setting: then `Cc1cc(-c2ccc(CNC3Cc4ccccc4C3)cc2)ccc1S(=O)(=O)NCCN1CCCC1`, with 3.47%; and `c1ccc(Oc2ccc(Nc3ccnc4cc(-c5ccc(CN6CCOCC6)o5)ccc34)cc2)nc1`, with -0.13%; and `CN1CCN(Cc2cccc(-c3ccc4c(Nc5ccc(Oc6cccnc6)cc5)ccnc4c3)c2)CC1`, with 4.34%.
Take `O=C1CSc2ccc(CNC3CCN(CCc4c(Cl)cnc5ccc(Cl)cc45)CC3)nc2N1`: the inhibition was -1.85%.
Still for that read-out and setting: then `Cc1ccc(C(=O)Nc2cc(S(=O)(=O)N3CCCC3)ccc2OCC(F)(F)F)cc1`, with 4.69%; and `O=C(Cc1ccccc1)NC1(c2ccccc2)CCN(CCc2c[nH]c3ccc(F)cc23)CC1`, with -0.69%; and `O=C(C=Cc1cccs1)N(CCCn1ccnc1)c1nc2ccc(F)cc2s1`, with 2.51%.
Still for that read-out and setting: then `COC(=O)c1cc2cccc(NC[C@@H](C)NC[C@H](O)c3cccc(Cl)c3)c2[nH]1`, with 1.28%.
On the same count and under the same terms, next, `O=C(/C=C/c1ccc(Cl)c(Cl)c1)NCC(CCCN1CCC(c2c[nH]c3ccccc23)CC1)c1ccccc1` (stereo not given): 2.05%; `COc1nc2c(CCN3CC[C@H](NCc4ccc5c(c4)NC(=O)CO5)[C@H](O)C3)c(Cl)cnc2cc1F`: 4.24%; `Cc1noc(NC(=O)c2sc3ccccc3c2O)c1C`: -0.8%.
With `O=S(=O)(c1ccc(Oc2ccccc2)cc1)N(CCC(O)(C(F)(F)F)C(F)(F)F)Cc1cccc(O)c1`, the inhibition is -4.58%.
For the compound `CCNC(=O)Nc1ccc(-c2cccc(-c3nc4cccc(C)c4[nH]3)c2)cc1`, the inhibition was 3.12%.
On the same count and under the same terms, then `Oc1ccc2c(CNCCc3ccccc3)c(O)ccc2c1CNCCc1ccccc1`, with 6.71%.
Still for that read-out and setting: then `COc1cccc(Nc2nc(C)cc(NCc3ccc(-c4c(C)noc4C)cc3)n2)c1`, with 3.73%; and `c1ccc(CSC2=NNC(c3ccccn3)S2)cc1` (stereo not given), with 2.48%.
Turning to `COc1ccc2ncc(F)c(CCN3CC(O)C(CNCc4ccccc4)C3)c2n1` (stereo not given), the inhibition is 4.78%.
